These results are taken from the supplement of paper PMC10503962.

This experiment deals with Trichuris muris adult worms. In words: mean motility score (Paragon pixel variance) of adult worms (arbitrary units); higher = more motile worms, i.e. less anthelmintic effect; extreme values may be limits of the assay. The conditions noted are these: 100 µM; 24 h. The procedure, abridged:
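Adult Trichuris muris worms were collected from infected NOD SCID mice and placed one per well in 96-well plates containing 100 μL RPMI-1640 with antibiotics and drug at 100 μM (1% v/v DMSO), then incubated for 24 h at 37°C and 5% CO2. Each plate was filmed on an automated phenotyping platform, capturing 200 frames 100 ms apart. The motility score came from Paragon pixel-variance analysis and was averaged over replicate wells. Every drug was tested with three worms in three wells on three separate occasions, alongside vehicle and positive controls.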
On to `CCCC(=O)O[C@]1(C(=O)COC(C)=O)CC[C@H]2[C@@H]3C[C@H](F)C4=CC(=O)C=C[C@]4(C)[C@@]3(F)[C@@H](O)C[C@@]21C` [difluprednate], for which the mean motility score stood at 3520.

As for `CCCCOc1cc(C(=O)NCCN(CC)CC)c2ccccc2n1` [dibucaine], the mean motility score came out at 2070.

In turn, `CCOC(=O)[C@H](CCc1ccccc1)N[C@H]1CCc2ccccc2N(CC(=O)O)C1=O.Cl` [benazepril hydrochloride] displayed a mean motility score of 2030.

Take `N[C@@H](CCC(=O)O)C(=O)O` [L-glutamate]: the mean motility score came out at 3930.

In turn, `CCCCCCCCCCCCCCCCOP(=O)([O-])OCC[N+](C)(C)C` [miltefosine] displayed a mean motility score of 2810.

In turn, `CN(C)CC/C=C1/c2ccccc2Sc2ccc(Cl)cc21` [chlorprothixene] yielded a mean motility score of 5.

`Cc1oncc1C(=O)Nc1ccc(C(F)(F)F)cc1` [leflunomide] yielded a mean motility score of 2250.

`CCc1ccc(CCOc2ccc(CC3SC(=O)NC3=O)cc2)nc1` (stereo not drawn) [pioglitazone] returned a mean motility score of 0.

`C[C@H](Cc1cc2c(c(C(N)=O)c1)N(CCCO)CC2)NCCOc1ccccc1OCC(F)(F)F` [silodosin] returned a mean motility score of 3810.

`Nc1nc(O)c2ncn(COC(CO)CO)c2n1` [ganciclovir] gave a mean motility score of 2950.

As to `NS(=O)(=O)Cc1noc2ccccc12` [zonisamide], the mean motility score was determined as 2960.

`COc1cccc2c1C(=O)c1c(O)c3c(c(O)c1C2=O)C[C@@](O)(C(=O)CO)C[C@@H]3O[C@H]1C[C@H](N)[C@H](O)[C@H](C)O1` [doxorubicin] returned a mean motility score of 2090.

Take `Clc1ccc(COC(Cn2ccnc2)c2ccc(Cl)cc2Cl)c(Cl)c1` (stereo not drawn) [miconazole]: the mean motility score was 122.

`COc1ccc2c(c1)c(CC(=O)O)c(C)n2C(=O)c1ccc(Cl)cc1` [indomethacin] registered a mean motility score of 2460.

Compound `Cc1cn([C@H]2C=C[C@@H](CO)O2)c(=O)[nH]c1=O` [stavudine] gave a mean motility score of 2180.

The compound `COC(=O)c1ccc2c(c1)NC(=O)/C2=C(\Nc1ccc(N(C)C(=O)CN2CCN(C)CC2)cc1)c1ccccc1` [nintedanib] displayed a mean motility score of 3140.

For the compound `CN(C)CCC=C1c2ccccc2CCc2ccccc21.Cl` [amitriptyline hydrochloride], the mean motility score was 0.

Take `CNCCC=C1c2ccccc2CCc2ccccc21` [nortriptyline]: the mean motility score turned out to be 911.

Consider `COc1ccc2cccc(CCNC(C)=O)c2c1` [agomelatine], for which the mean motility score was 3270.

As for `COc1ccc2cc([C@@H](C)C(=O)O)ccc2c1` [(R)-naproxen], the mean motility score came out at 1390.

The compound `COC(=O)c1ccccc1O` [methyl salicylate] gave a mean motility score of 3260.

The compound `Cc1ccnc2c1NC(=O)c1cccnc1N2C1CC1` [nevirapine] had a mean motility score of 2540.

In turn, `CN1CCN(C2=Nc3cc(Cl)ccc3Nc3ccccc32)CC1` [clozapine] came in with a mean motility score of 2870.

The compound `CC(=O)O` [acetic acid] registered a mean motility score of 2710.

Turning to `Cc1ccc(C)c(OCCCC(C)(C)C(=O)O)c1` [gemfibrozil], the mean motility score is 3280.

`CC(C)c1c(C(=O)Nc2ccccc2)c(-c2ccccc2)c(-c2ccc(F)cc2)n1CC[C@@H](O)C[C@@H](O)CC(=O)O` [atorvastatin] returned a mean motility score of 2620.

In the case of `Clc1ccccc1C(c1ccccc1)(c1ccccc1)n1ccnc1` [clotrimazole], the mean motility score stood at 0.

For `CC(C)(C)c1nc(-c2cccc(NS(=O)(=O)c3c(F)cccc3F)c2F)c(-c2ccnc(N)n2)s1` [dabrafenib], the mean motility score turned out to be 6.

On to `CN1CCCC(n2nc(Cc3ccc(Cl)cc3)c3ccccc3c2=O)CC1.Cl` (stereo not drawn) [azelastine hydrochloride], for which the mean motility score turned out to be 396.

Take `NNCCc1ccccc1` [phenelzine]: the mean motility score came to 3810.

The compound `Cl.N=C(N)NC(=O)c1nc(Cl)c(N)nc1N` [amiloride hydrochloride] had a mean motility score of 2260.

In turn, `O=C1NCCN1CCN1CCC(c2cn(-c3ccc(F)cc3)c3ccc(Cl)cc23)CC1` [sertindole] returned a mean motility score of 0.

The compound `CCCCNc1ccc(C(=O)OCCN(C)C)cc1` [tetracaine] yielded a mean motility score of 4810.

On to `NCCNCCNCCN` [trientine], for which the mean motility score came to 2070.

As to `Cc1ccc(C(=O)Nc2ccc(CN3CCN(C)CC3)c(C(F)(F)F)c2)cc1C#Cc1cnc2cccnn12` [ponatinib], the mean motility score was 1760.

The compound `O=P(O)(O)C(O)(Cn1ccnc1)P(=O)(O)O` [zoledronic acid] gave a mean motility score of 1210.

`Oc1ncnc2[nH]ncc12` [allopurinol] yielded a mean motility score of 4000.

As for `CC(=O)N1CCN(c2ccc(OC[C@@H]3CO[C@@](Cn4ccnc4)(c4ccc(Cl)cc4Cl)O3)cc2)CC1` [ketoconazole], the mean motility score was found to be 1360.
